Reference: the supplement of paper PMC11732987, “Enantioselective OTUD7B fragment discovery through chemoproteomics screening and high-throughput optimisation” (Communications Chemistry, 2025)

How the values were obtained:
Assay in all cases: log2 ratio of Biotin-Ahx-Ub-VS probe labelling (fragment/DMSO); higher = less target engagement (more negative = stronger competition), active = hit call of the paper (q ≤ 0.05, log2 ratio ≤ -1)
Settings in all cases: compound concentration: 200 uM; treatment time: 3 h
USP34 = USP34 (UniProt Q70CQ2)
Sequence of USP34 (Q70CQ2 whole entry, the tested form may be a part): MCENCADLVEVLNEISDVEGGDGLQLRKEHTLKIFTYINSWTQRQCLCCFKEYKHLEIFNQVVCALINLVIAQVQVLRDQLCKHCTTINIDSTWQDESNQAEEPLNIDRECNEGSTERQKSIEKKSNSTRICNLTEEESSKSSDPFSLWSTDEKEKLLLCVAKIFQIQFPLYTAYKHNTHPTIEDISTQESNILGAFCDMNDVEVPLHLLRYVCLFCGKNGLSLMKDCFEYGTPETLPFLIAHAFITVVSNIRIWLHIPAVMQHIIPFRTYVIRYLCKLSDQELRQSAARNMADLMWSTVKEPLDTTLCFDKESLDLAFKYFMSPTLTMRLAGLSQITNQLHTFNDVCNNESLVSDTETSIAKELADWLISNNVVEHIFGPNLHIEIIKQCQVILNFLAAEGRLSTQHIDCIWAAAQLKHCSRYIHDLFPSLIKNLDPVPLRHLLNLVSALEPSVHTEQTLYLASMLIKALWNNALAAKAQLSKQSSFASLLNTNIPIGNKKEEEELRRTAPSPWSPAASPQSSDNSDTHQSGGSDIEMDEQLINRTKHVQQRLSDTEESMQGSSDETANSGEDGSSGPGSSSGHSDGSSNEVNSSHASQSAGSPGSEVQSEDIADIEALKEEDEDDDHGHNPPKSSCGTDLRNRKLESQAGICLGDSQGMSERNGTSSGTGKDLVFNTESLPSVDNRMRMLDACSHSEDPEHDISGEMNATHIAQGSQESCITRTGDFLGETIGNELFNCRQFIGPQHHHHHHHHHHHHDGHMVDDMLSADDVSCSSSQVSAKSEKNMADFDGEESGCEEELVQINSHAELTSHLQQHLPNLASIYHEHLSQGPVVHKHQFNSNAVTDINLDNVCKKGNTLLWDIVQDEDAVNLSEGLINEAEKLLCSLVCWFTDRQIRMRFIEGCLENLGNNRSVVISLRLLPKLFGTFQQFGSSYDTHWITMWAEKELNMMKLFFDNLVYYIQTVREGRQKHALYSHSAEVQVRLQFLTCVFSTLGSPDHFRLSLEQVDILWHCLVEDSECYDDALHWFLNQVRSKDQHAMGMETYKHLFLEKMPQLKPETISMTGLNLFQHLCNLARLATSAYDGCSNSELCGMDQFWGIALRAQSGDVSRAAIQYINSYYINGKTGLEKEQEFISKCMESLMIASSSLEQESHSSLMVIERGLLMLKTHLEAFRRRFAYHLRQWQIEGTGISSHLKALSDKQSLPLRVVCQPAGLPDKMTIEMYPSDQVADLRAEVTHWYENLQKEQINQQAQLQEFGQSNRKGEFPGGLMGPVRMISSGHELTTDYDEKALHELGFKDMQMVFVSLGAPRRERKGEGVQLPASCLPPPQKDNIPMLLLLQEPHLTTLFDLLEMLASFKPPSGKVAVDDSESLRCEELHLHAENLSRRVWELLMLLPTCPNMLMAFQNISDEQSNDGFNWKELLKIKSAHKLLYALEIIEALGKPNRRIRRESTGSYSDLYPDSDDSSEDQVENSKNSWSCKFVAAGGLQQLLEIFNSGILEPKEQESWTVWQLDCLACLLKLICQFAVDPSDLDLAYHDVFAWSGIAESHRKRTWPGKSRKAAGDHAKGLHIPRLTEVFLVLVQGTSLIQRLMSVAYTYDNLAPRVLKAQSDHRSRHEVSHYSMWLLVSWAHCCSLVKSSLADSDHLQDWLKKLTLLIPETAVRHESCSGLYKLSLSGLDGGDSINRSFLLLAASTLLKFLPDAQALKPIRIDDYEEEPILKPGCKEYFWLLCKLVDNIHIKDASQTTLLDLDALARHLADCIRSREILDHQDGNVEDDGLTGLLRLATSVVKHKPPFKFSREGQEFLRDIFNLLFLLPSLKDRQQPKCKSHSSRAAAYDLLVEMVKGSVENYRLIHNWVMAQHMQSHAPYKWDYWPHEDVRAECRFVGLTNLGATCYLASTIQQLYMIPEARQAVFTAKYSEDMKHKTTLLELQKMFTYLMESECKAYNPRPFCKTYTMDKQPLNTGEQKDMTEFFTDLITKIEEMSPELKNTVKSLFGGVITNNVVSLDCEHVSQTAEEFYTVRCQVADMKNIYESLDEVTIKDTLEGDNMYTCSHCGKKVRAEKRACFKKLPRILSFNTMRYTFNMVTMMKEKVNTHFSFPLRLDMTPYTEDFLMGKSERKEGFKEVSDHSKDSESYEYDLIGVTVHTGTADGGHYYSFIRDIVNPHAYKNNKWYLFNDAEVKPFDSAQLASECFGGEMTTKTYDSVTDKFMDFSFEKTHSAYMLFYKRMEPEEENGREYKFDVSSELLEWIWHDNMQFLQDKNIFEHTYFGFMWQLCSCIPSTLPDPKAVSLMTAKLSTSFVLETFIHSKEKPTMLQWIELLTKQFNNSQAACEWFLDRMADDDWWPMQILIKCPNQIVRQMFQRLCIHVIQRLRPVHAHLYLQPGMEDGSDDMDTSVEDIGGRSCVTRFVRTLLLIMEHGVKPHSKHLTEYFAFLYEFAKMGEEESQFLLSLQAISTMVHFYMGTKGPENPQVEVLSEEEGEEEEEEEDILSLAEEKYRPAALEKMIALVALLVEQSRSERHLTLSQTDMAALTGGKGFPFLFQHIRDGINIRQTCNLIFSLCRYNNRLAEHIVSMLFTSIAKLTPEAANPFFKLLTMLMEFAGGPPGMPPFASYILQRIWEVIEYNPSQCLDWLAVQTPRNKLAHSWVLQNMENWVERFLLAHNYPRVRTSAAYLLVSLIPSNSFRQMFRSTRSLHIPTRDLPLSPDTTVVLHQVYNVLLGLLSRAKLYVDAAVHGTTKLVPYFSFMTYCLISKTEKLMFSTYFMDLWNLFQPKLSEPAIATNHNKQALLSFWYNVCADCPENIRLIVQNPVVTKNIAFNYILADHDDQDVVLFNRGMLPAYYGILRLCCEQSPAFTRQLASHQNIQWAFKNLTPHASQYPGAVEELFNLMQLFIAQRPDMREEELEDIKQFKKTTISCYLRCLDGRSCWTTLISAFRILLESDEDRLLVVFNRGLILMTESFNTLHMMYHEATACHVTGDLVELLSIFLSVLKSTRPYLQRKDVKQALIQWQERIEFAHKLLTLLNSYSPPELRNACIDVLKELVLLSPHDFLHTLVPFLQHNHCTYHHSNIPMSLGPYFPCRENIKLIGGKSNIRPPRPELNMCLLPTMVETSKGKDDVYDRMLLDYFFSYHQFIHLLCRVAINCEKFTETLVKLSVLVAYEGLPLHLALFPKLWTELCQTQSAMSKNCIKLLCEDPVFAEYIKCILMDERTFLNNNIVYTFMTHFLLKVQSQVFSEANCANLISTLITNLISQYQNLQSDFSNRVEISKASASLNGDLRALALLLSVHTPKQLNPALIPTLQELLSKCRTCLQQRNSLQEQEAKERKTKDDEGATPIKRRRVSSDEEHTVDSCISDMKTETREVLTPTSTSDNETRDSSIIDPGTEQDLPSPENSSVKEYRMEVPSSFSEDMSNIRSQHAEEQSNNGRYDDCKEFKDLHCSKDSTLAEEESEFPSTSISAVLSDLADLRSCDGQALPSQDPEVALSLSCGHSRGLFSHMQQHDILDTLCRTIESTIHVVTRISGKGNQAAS
In short: (§1)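 Labelled DUBs from HEK293T lysate were NeutrAvidin-enriched, digested with LysC and trypsin, and run by diaPASEF LC-MS/MS. Before that, each 495 µg sample in Tris/CHAPS/IGEPAL buffer with protease inhibitors was treated in triplicate with fragment at 200 µM or vehicle for 3 h, then with Biotin-Ahx-Ub-VS at 0.5 µM final for 1 h. Values are average log2 ratios of fragment over vehicle by unpaired t-test, based on global-median-normalised Spectronaut label-free quantities from proteins with ≥2 unique peptides.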

USP36 = biological target: T1, USP36 (UniProt Q9P275)
T1 sequence (whole entry): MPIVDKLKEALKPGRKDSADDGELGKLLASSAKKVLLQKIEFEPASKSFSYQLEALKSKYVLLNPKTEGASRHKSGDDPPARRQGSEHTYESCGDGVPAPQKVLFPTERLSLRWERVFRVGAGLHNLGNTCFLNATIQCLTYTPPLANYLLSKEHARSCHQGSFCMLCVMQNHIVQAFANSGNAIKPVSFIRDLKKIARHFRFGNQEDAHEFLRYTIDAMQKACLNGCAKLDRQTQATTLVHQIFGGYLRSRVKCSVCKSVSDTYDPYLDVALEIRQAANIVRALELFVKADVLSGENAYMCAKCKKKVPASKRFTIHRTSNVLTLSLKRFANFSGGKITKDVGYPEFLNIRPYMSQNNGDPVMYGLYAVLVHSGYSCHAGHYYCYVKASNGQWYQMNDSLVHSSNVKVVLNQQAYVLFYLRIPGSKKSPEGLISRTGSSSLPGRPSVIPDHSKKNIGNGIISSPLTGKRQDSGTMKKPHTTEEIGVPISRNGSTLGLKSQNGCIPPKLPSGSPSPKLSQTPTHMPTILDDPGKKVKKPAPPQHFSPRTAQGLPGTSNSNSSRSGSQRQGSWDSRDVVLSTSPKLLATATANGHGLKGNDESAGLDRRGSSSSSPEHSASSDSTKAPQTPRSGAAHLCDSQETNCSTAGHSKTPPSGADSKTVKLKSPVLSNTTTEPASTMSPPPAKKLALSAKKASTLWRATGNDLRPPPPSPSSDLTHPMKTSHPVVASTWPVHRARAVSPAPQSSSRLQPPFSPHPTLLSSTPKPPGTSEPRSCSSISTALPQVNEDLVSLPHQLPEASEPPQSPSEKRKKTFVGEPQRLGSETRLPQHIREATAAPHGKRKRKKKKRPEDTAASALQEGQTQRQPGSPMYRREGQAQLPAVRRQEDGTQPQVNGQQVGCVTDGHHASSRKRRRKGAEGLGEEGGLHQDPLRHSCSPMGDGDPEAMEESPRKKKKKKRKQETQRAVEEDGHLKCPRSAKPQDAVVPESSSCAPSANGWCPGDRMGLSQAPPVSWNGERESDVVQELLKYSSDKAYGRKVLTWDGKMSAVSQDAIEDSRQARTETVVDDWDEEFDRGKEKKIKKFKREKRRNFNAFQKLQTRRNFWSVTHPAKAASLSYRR
In short: as §1

USP38 = biological target: T2, USP38 (UniProt Q8NB14)
T2 sequence (whole entry): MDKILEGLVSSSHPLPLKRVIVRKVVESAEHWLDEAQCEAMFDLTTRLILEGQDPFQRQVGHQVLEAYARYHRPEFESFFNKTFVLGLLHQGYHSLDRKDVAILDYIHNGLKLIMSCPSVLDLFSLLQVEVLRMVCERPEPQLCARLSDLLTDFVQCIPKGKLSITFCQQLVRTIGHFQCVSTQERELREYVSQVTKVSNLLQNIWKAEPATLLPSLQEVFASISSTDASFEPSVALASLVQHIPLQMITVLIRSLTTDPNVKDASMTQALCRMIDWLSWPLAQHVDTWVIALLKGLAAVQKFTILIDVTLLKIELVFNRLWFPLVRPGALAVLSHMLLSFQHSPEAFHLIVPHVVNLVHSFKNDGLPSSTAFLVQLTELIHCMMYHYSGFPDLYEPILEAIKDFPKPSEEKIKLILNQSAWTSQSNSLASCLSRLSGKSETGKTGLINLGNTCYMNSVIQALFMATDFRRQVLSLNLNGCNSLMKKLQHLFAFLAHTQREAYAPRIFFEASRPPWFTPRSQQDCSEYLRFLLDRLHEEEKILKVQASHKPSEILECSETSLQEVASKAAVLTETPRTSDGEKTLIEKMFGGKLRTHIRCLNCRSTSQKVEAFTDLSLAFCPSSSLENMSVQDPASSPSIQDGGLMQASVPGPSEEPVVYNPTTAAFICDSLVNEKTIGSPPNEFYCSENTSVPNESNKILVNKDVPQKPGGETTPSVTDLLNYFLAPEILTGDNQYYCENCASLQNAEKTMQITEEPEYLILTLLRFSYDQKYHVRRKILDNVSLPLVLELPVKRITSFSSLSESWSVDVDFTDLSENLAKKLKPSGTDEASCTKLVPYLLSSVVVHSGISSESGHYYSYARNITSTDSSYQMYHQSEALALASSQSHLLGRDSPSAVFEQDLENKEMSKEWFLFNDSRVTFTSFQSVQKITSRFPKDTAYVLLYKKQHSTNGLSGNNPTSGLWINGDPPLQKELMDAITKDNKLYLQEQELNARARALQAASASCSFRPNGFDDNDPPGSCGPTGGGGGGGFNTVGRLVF
In short: as §1

USP39 = biological target: T3, USP39 (UniProt Q53GS9)
T3 sequence (whole entry): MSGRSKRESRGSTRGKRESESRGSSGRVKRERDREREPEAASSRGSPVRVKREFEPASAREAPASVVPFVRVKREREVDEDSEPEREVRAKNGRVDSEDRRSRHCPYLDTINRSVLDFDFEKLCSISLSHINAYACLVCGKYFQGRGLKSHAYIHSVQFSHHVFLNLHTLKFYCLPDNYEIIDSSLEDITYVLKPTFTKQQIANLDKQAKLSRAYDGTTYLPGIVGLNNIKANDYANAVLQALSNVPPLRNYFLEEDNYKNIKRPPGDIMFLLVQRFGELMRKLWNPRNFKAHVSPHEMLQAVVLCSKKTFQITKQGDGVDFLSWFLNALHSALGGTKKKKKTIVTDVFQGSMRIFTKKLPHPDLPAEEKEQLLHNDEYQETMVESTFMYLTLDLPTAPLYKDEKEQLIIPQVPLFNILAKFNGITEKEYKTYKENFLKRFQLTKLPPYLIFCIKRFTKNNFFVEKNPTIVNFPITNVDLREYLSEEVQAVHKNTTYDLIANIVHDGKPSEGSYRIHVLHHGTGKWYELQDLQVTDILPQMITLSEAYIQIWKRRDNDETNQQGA
In short: as §1

USP4 = biological target: T4, USP4 (UniProt Q13107)
T4 sequence (whole entry): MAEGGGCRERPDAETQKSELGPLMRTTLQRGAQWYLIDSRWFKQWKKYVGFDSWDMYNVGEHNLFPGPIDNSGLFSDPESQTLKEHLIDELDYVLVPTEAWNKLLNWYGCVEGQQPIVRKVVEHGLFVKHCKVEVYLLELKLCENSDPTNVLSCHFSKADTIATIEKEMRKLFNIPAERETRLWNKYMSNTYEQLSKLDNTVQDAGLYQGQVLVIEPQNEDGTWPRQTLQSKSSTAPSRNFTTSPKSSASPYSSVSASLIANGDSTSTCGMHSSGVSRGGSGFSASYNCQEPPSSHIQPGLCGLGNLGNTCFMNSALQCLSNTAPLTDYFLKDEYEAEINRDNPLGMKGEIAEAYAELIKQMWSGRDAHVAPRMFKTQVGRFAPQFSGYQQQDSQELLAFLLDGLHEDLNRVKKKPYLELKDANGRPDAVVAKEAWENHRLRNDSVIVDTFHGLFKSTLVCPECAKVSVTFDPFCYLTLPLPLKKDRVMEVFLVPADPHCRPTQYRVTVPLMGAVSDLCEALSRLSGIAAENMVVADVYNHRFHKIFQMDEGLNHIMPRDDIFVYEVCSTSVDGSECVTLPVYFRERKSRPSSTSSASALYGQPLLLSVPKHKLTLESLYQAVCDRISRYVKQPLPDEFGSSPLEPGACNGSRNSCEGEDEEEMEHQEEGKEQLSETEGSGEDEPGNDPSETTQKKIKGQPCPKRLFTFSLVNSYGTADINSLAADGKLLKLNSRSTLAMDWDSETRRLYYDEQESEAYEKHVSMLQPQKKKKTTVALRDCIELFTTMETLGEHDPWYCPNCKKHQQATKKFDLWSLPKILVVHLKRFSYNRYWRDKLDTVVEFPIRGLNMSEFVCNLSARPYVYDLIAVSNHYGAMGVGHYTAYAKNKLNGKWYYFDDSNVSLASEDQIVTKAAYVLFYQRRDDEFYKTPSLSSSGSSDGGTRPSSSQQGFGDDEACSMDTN
In short: as §1

Measured: log2 ratio of Biotin-Ahx-Ub-VS probe labelling

O=C(CCl)N1CCC(S(=O)(=O)c2ccc(F)cc2)CC1
inactive: USP34 -0.128 | USP36 -0.00998 | USP38 -0.00588 | USP39 0.031 | USP4 -0.218
